# Data taken from ChEMBL document CHEMBL1201862, “PubChem BioAssay data set” (2004).
# Screen size: about 57,000 sequences; about 3,700 (6.5%) were called active. No stated cut-off is given here; in the data, active = GI50 up to about 1.1 µM and inactive = higher. Not all results are given here. Results with a measured potency or affinity are listed apart.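 Test compounds were applied to cells in 96-well plates for 48 hours at 5 doses. GI50: concentration for 50% inhibition of growth.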
# Test system: ACHN
# Test: NCI tumour cell line growth inhibition, 48 h
row,Substance,GI50
1,"CISPLATIN, CHEMBL11359",1.22 µM
2,"cis-Bis[[(trimethylsilyl)methyl]amino]tetrachloroplatinum(IV), CHEMBL2146191",6.25 µM
3,"[Bis(aminomethyl)dimethylsilane]dichloroplatinum (II), CHEMBL2146201",12.6 µM
4,"[Bis(aminomethyl)tetramethylenesilane]dichloropaltinum(II), CHEMBL2146205",12.3 µM
5,"[Bis(aminomethyl)pentamethylenesilane]dichloropaltinum(II), CHEMBL2146202",1.63 µM
6,"mu-(1,7-nanodiamine-N,N')bis-(cis-aminedichloroplatimum (II)), CHEMBL2146215",27.8 µM
7,"[Bis(aminomethyl)ethylmethylsilane]tetrachloroplatinum(IV), CHEMBL2146192",2.67 µM
8,"[Bis(aminomethyl)pentamethylenesilane]tetrachloropaltinum(IV), CHEMBL2146204",1.79 µM
9,"[Bis(aminomethyl)tetramethylenesilane]tetrachloropaltinum(IV), CHEMBL2146189",3.69 µM
10,"[Bis(aminomethyl)dimethylsilane]tetrachloroplatinum(IV), CHEMBL2146190",4.84 µM
11,"[Bis(aminomethyl)diethylsilane]tetrachloroplatinum(IV), CHEMBL2146203",2.99 µM
